# Records with an inconclusive call do not appear. Where a call stands in place of a potency, no number is given. Values without a mark were called inactive. Calls of active or inactive are those of the source. The call rests on the fitted dose curve; in most records, active means well fitted cell-killing curve with a large enough effect in the repeat runs; inconclusive means weak or mixed curves, or effect the other way; inactive means flat fitted curve, though single readings scatter.
# Assays:
# [1] = cAMP Responsive Elements (CRE) small molecule antagonists, cell-based qHTS assay: qHTS cell viability counter screen (AID 2060913); further: nearly all actives have a fitted effect of over 40% in size
# Summary of the method: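 HEK293T CRE-bla, 2,000 cells/well, 18 h preincubation; cpd in DMSO + NKH477 0.25 uM final, 3 h 37 C/5% CO2; LiveBLAzer 2 h RT, then CellTiter-Glo 30 min RT, luminescence.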
# [2] = cAMP Responsive Elements (CRE) small molecule agonists, cell-based qHTS assay: qHTS cell viability counter screen (AID 2060914); further: nearly all actives have a fitted effect of over 50% in size
# Summary of the method: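 Luminescence read-out (CellTiter-Glo, 30 min RT) of ATP-based viability in CRE-bla HEK 293T cells, run in the same wells as the β-lactamase reporter assay after 3 h compound treatment at 37 °C.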
SMILES,Potency [1],Potency [2],"viability change, negative = cytotoxic [1]","activity change, negative = cytotoxicity [2]"
O=C(O)[C@H](O)[C@@H](O)[C@H](O[C@@H]1O[C@H](CO)[C@H](O)[C@H](O)[C@H]1O)[C@H](O)CO,inactive,inactive,–,–
N[C@@H](CSSC[C@H](N)C(=O)O)C(=O)O,–,–,0% [at 0.349 µM],11.2% [at 0.349 µM]
O=C(Oc1ccccc1)c1ccccc1,inactive,inactive,–,–
CC1(C)O[C@@H]2C[C@H]3[C@@H]4C[C@H](F)C5=CC(=O)C=C[C@]5(C)[C@@]4(F)[C@@H](O)C[C@]3(C)[C@]2(C(=O)CO)O1,inactive,inactive,–,–

# From PubChem BioAssay (Tox21)
